Compound activity: PubChem BioAssay, National Center for Advancing Translational Sciences (NCATS)
Sampled rows, rich in hits. Any-hit rate of the full collection: about 2.4%.
POLH inh – blocks human DNA polymerase eta activity; Q9Y253; recombinant Pol eta, fluorescent DNA replication assay; Potency, µM (highest dose often 114 µM), inactives show at the top dose activity change, negative = inhibition, usual class: inhibitors; actives 1.2% (n = 390,000); AID 588591; further: on the % scale 0 is the no-effect control and ±100 the full control effect
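Pol eta (10 nM) was preincubated with compounds for 15 min at room temperature, after which fluorescent replication substrate (50 nM final) was added to start the reaction. Fluorescence was read kinetically at 0 and 10 min.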
FEN1 inhibitor – human FEN1 inhibition; P39748; Recombinant FEN1 flap cleavage, fluorescence, 15 min; Potency, µM (series often up to 114 µM), for inactives: at the highest dose activity change, negative = inhibition, actives largely listed as inhibitors; actives 0.35% (n = 390,000); further: on the % scale 0 is the no-effect control and ±100 the full control effect; nearly all actives have a fitted effect of over 65% in size
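Enzyme 10 nM, 15 min RT preincubation with compound; start with substrate 50 nM final; reads at 0 and 15 min; qHTS titration, four-parameter Hill fit.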
POLB inh – DNA polymerase beta (human) inhibition; Potency, µM (doses to about 114 µM), inactives show at the top dose activity change, negative = inhibition, hits mostly inhibitors; Pol beta primer extension/strand displacement, fluorescence kinetic; actives 1.3% (n = 340,000); P06746; further: on the % scale 0 is the no-effect control and ±100 the full control effect
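Enzyme-only controls used 10 nM Pol beta; buffer lacking enzyme served as negative control. Compound preincubated 15 min, then 50 nM substrate added; 0 and 10 min reads at room temperature.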
POLK inh – inhibitors of human DNA polymerase kappa | actives 0.53% (n = 400,000) | Q9UBT6 | Potency, µM (doses to about 107 µM), for inactives: at the highest dose activity, negative = inhibition, most hits filed as inhibitors | purified Pol kappa, fluorescent DNA synthesis assay, 10 min; further: on the % scale 0 is the no-effect control and ±100 the full control effect
Target sequence (Q9UBT6 whole entry, looked up): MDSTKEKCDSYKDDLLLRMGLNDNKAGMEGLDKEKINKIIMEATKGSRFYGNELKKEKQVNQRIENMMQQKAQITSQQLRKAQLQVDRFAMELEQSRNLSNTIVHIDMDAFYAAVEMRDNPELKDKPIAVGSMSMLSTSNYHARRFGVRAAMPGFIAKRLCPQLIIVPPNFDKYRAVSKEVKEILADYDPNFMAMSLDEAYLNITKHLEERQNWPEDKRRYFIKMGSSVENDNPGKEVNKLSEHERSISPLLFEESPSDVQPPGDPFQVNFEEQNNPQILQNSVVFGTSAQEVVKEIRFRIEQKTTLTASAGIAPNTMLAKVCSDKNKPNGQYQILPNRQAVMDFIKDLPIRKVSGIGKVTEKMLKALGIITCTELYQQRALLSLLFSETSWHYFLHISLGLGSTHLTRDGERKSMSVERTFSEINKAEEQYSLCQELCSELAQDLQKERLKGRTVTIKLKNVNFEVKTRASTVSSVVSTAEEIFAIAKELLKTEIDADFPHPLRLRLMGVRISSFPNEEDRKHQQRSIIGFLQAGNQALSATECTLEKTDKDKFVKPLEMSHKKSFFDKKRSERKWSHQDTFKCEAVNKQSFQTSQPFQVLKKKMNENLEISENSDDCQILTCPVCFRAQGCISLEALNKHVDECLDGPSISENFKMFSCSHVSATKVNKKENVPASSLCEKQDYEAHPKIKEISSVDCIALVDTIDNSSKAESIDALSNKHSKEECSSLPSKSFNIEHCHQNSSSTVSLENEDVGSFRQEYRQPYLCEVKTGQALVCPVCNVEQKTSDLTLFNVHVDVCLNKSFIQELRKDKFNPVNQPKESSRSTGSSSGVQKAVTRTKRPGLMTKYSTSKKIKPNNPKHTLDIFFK
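Enzyme at 10 nM met test compounds for 15 min at room temperature. Substrate addition (50 nM final) began the reaction, which was monitored by fluorescence at 0 and 10 min.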
POLI inh – inhibitors of human DNA polymerase iota. Q9UNA4. Pol iota fluorescent replication assay, 10 min. Potency, µM (top dose mostly 115 µM), without a hit: top-dose activity, negative = inhibition, hits mostly inhibitors. actives 1% (n = 390,000)
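Fluorescent replication assay read twice, at 0 min and 10 min after adding 50 nM (final) substrate. Enzyme (10 nM) and compounds were first incubated 15 min at room temperature; enzyme-free buffer wells were negative controls.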
Tb PGK inh – inhibitors of T. brucei phosphoglycerate kinase | P07378 | PGK/GAPDH coupled, Kinase-Glo luminescence, 60 min | Potency, µM (series often up to 57.5 µM), for the others: at the highest dose activity change, negative = inhibition, actives largely listed as inhibitors | actives 0.043% (n = 380,000); further: on the % scale 0 is the no-effect control and ±100 the full control effect; nearly all actives have a fitted effect of over 60% in size
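Luminescent ATP detection (Kinase-Glo Plus) follows a 60-minute room-temperature incubation, with wells lacking PGK as controls. Buffer: 100 mM TEA (pH 7.6), 5 mM MgCl2, 0.01% Tween-20. Coupling enzyme GAPDH (100 nM final) supplies unstable 1,3-BPG in-well.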
Starred values were filed as active, the others as inactive; i = inactive; u = inconclusive; x = not tested or not shown; ! = not confirmed by another sample; [ ] = another dose, or the depositor's remark. The call rests on the fitted dose curve; in most records, active means well fitted curve in the direction sought with a large enough effect; inconclusive means small, poorly fitted or top-dose-only effect, or another doubt; inactive means no such curve, though single readings can be large; an effect the other way counts as inactive or inconclusive. Potency means the concentration at half of the fitted maximal effect.

SMILES	POLH inh	FEN1 inhibitor	POLB inh	POLK inh	POLI inh	Tb PGK inh
C#CCOCCOCCOCCNc1nc(N2CCN(C(=O)CCCCCCCCCCNC(=O)[C@H](CCCCN)n3cc(CCCC(=O)O)nn3)CC2)nc(N2CCN(C(=O)CCCCCCCCCCNC(=O)[C@H](CCCN=C(N)N)n3cc(C[C@@H](C)CC)nn3)CC2)n1	u	u	x	12%	-6%	i
Oc1cc(O)c2c(c1)O[C@H](c1ccc(O)c(O)c1)[C@@H](O)C2	28µM*!	15%	13µM*	u	u	-7%
O=[N+]([O-])c1ccc(N=Nc2ccc(O)cc2O)cc1	-11%	-3%	u	-5%	-1%	-9%
CCOc1ccc(NC(=O)C2CCCN(c3nnc(-n4c(C)ccc4C)s3)C2)cc1 (configuration not stated)	x	6%	13%	-9%	-15%	x
Cc1ccc(S(=O)(=O)Nc2cc(=O)[nH]c(SCC(=O)Nc3cccc(C)c3)n2)cc1	1%	-12%	-2%	u	50µM*	-1%
COc1cccc(Cn2cnc3c(cnn3C(C)(C)C)c2=O)c1	x	1%	x	-9%	-18%	x
C[n+]1c(-c2ccccc2)cc2c(=Cc3ccccc3)c3ccccc3n21	13%	u	x	-11%	50µM*	-4%
CC1=C(C(=O)Nc2ccccc2)C(c2ccc(Cl)cc2)n2c(s/c(=C/c3cccc(OCC(=O)O)c3)c2=O)=N1 (configuration not stated)	56µM*	u	79µM*	-13%	u	u
CCN(CC)CCCC(C)Nc1c2ccc(Cl)cc2nc2ccc(OC)cc12 (configuration not stated)	u	11µM*	16µM*	8.9µM*	7.9µM*	x
Oc1ccc2c(c1)OC(c1ccc(O)c(O)c1)C(O)C2 (configuration not stated)	x	x	x	10µM*	x	x
CCN(CC)c1ccc(/C=N/NC(=O)c2ccc(O)cc2)cc1	x	x	x	1%[60.1 µM]	x	x
C/C=C/C(=O)Nc1cccc(C2=NOC3(C2)C[C@@H](C(N)=O)N(C(=O)c2cc([N+](=O)[O-])cc([N+](=O)[O-])c2C)C3)c1 (some centres not stated)	-5%	-12%	9%	-6%	-22%	i
CCN1CCCC1CNCc1cccc(OC)c1OCc1ccccc1F (configuration not stated)	-1%	0%	2%	-2%	89µM*	11%[11.5 µM]
COc1ccc(S(=O)(=O)NNC(=O)Cc2csc(C)n2)cc1[N+](=O)[O-]	u	-2%	x	u	50µM*	-13%
COc1ccc(C2C=C(c3ccccc3)Nc3nc(NS(=O)(=O)c4ccc(C)cc4)nn32)cc1 (configuration not stated)	-29%	3%	-2%	-13%	27%	-13%
CCOC(=O)N1CCC(N2Cc3cccc(C(=O)NCc4ccc(OC)cc4)c3C2=O)CC1	x	x	16µM*	x	x	x
C#CCOCCOCCOCCNc1nc(N2CCN(C(=O)CCCCCCCCCCNC(=O)[C@H](CCCCN)n3cc(CCO)nn3)CC2)nc(N2CCN(C(=O)CCCCCCCCCCNC(=O)[C@H](CCCN=C(N)N)n3cc(C[C@@H](C)CC)nn3)CC2)n1	79µM*	22µM*	x	u	u	14%
Cc1ccc2c(C(=O)CCl)c(C)[nH]c2c1	u	-5%	8%	-8%	10µM*	i
COc1ccccc1NC(=O)c1nc(SCc2ccccc2F)ncc1Cl	x	2%	x	-19%	-11%	x
c1ccc(CSc2nc3ccccc3[nH]2)cc1	-23%	11%	2%	-5%	12%	-3%
CN(CC(=O)Nc1cccc(F)c1)C(=O)c1ccc(C(=O)c2ccccc2)cc1	-7%	-9%	x	-19%	4%	-2%
CCc1cc2c(cc3c(=O)n(CC(=O)NC(C)C)nc(CC)n32)s1	-13%	-4%	-1%	16%	31%	-1%
c1cc2c3c(c1)CCC[N+]3(C1CCCCC1)CCC2	x	-1%	x	-14%	27%	x
CCOC(=O)c1c(C)oc2ncnc(N3CCN(c4ccccc4OC)CC3)c12	-22%	-8%	26%	-12%	17%	15%
O=C(CCCN1C(=O)/C(=C\c2ccccc2)SC1=S)Nc1cccc(C(=O)O)c1	-16%	9%	18%	-2%	u	i
SMILES	POLH inh	FEN1 inhibitor	POLB inh	POLK inh	POLI inh	Tb PGK inh
COC(=O)C1=C(C)N(Cc2ccccc2)C(=NCc2ccco2)N[C@H]1c1ccc(Br)cc1	x	x	1%	x	x	x
O=C(NCc1cccnc1)c1cc2nc(-c3ccc4c(c3)OCO4)cc(C(F)(F)F)n2n1	1%	-15%	0%	-5%	17%	1%
COc1ccc(-n2nc(C(=O)N3CCC(N4CCCCC4)CC3)c3c4ccccc4n(C)c3c2=O)cc1	-5%	89µM*	1%	-11%	41%	-6%
COc1ccc(-c2cc(C(F)(F)F)n3nc(C(=O)NCC45CC6CC(CC(C6)C4)C5)cc3n2)cc1	-5%	-24%	u	-20%	89µM*	1%
Cc1ccc(-n2c(O)c(C=Nc3ccccc3-c3n[nH]c(=S)[nH]c3=O)c3ccccc3c2=O)c(C)c1	u	u	89µM*	u	45µM*	-11%
COc1ccc(Br)cc1/C=C/C(=O)c1ccc(NC(C)=O)cc1	u	u	20%	-19%	100µM*	1%
O=C1C(=Cc2ccco2)CCCC1=Cc1ccco1	22µM*	u	x	50µM*	20µM*	u
Cc1cccc(CNC(=O)c2ccc3nc(Cc4ccccc4)oc3c2)c1	-25%	0%	-2%	-8%[60.1 µM]	21%	7%
CCN1C(=O)CC(C(=O)NC)SC1=Nc1cc(Cl)c(O)c(Cl)c1 (configuration not stated)	1%	-3%	-11%	-9%	89µM*	-7%
O=C(CSc1n[nH]c(-c2ccccc2Cl)n1)N1CCN(c2ccccc2)CC1	-13%	4%	-8%	-3%[60.1 µM]	8%	i
CCOc1ccccc1C1C2C(=O)N(c3ccccc3)C(=O)C2ON1c1ccccc1 (configuration not stated)	-18%	2%	5%	-7%	56µM*	-2%
CCOc1ccccc1NC(=O)Cc1csc(COc2cccc(C)c2)n1	x	0%	1%	-18%	11%	x
CCOC(=O)C1=C(C)N(C)C(=O)NC1c1cc2c(cc1[N+](=O)[O-])OCO2 (configuration not stated)	-14%	-5%	18µM*	u	2.8µM*	-3%
O=C(CSc1nc2ccccc2o1)N/N=C/c1ccccc1	-10%	14%	19%	-6%	-18%	0%
C(=C\c1ccco1)/C=N/n1cnnc1	-1%	-4%	13%	u	40µM*	-2%
Cc1ccc(C)c(Nc2nn3c(=O)c4ccc(C(=O)NCc5cccs5)cc4nc3s2)c1	u	-26%	11µM*	4%[60.1 µM]	-10%	-6%
CCOc1ccc(Nc2sc(C(=O)c3ccc4c(c3)OCO4)c(N)c2S(=O)(=O)c2ccc(C)cc2)cc1	4%	-4%	3%	-16%[60.1 µM]	-11%	-5%
C=CCOc1ccc(/C=C\c2nc(O)c([N+](=O)[O-])c(=O)[nH]2)cc1OCC	20µM*	7%	6%	-7%	u	x
COc1ccc(-c2cc(=O)c3cc(C)ccc3[nH]2)cc1	9%	-6%	4%	-11%	79µM*	i
